PubChem BioAssay (NCATS)
Records with an inconclusive call do not appear. Active and inactive are the calls of the source. Calls follow the shape of the dose curve; as a rule, active = well fitted curve in the direction sought with a large enough effect; inconclusive = small, poorly fitted or top-dose-only effect, or another doubt; inactive = no such curve, though single readings can be large; an effect the other way counts as inactive or inconclusive.

What was measured:
[1] = system: NIH3T3; experiment: qHTS assay to identify novel small-molecules to repurpose for Merkel cell carcinoma treatment (AID 1296009); conditions: MCC and control cell lines, CellTiter-Glo viability, 72 h; at 44.8 µM (top of the series) unless noted; also: nearly all actives have a fitted effect of over 60% in size
Outline: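 Cells were treated for 72 hr at 37 degree celsius with compounds in 8- or 11-point dose response. Viability was read by CellTiter-Glo luminescence, normalized to no-cell (cytotoxicity) and DMSO controls.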

[2] = system: C33A; experiment: Primary qHTS to identify gynecologic anti-cancer compounds using libraries of approved drugs and bioactive compounds (AID 1345084); conditions: Gynecologic cancer cell panel viability, ATPlite luminescence, 48 h; series mostly up to 57.5 µM; also: % is scaled to controls: 0 for no effect and ±100 for the full control effect; nearly all actives have a fitted effect of over 55% in size
Outline: (§1)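 Measured: luminescence after ATPlite addition (15 min, RT). Exposure: 48 h, 37 C, 5% CO2.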

[3] = system: CAOV3; experiment: as above; conditions: Gynecologic cancer cell panel viability, ATPlite luminescence, 48 h; series mostly up to 57.5 µM
Outline: as §1

[4] = system: CASKI; experiment: as above; conditions: Gynecologic cancer cell panel viability, ATPlite luminescence, 48 h; series mostly up to 57.5 µM
Outline: as §1

[5] = system: Es-2; experiment: as above; conditions: Gynecologic cancer cell panel viability, ATPlite luminescence, 48 h; series mostly up to 57.5 µM
Outline: as §1

[6] = system: HeLa; experiment: as above; conditions: Gynecologic cancer cell panel viability, ATPlite luminescence, 48 h; series mostly up to 57.5 µM
Outline: as §1

[7] = system: Hek293T; experiment: as above; conditions: Gynecologic cancer cell panel viability, ATPlite luminescence, 48 h, control line for the selectivity index; series mostly up to 57.5 µM
Outline: as §1

[8] = system: JEG-3; experiment: as above; conditions: Gynecologic cancer cell panel viability, ATPlite luminescence, 48 h; series mostly up to 57.5 µM
Outline: as §1

C/C=C1\[C@H](O[C@@H]2O[C@H](CO)[C@@H](O)[C@H](O)[C@H]2O)OC=C(C(=O)OC)[C@H]1CC(=O)OC
inactive: outcome [1] inactive [at 17.4 µM] | Potency [2] | Potency [3] | Potency [4] | Potency [5] | Potency [6] | Potency [7] | Potency [8]

C=CCc1ccc(O[C@@H]2O[C@H](CO[C@@H]3O[C@@H](C)[C@H](O)[C@@H](O)[C@H]3O)[C@@H](O)[C@H](O)[C@H]2O)cc1
inactive: outcome [1] inactive [at 17.4 µM] | Potency [2] | Potency [3] | Potency [4] | Potency [5] | Potency [6] | Potency [7] | Potency [8]

O=C(/C=C/c1c(C(=O)O)[nH]c2cc(Cl)cc(Cl)c12)Nc1ccccc1
inactive: outcome [1] | Potency [2] | Potency [3] | Potency [4] | Potency [5] | Potency [6] | Potency [7] | Potency [8]

c1ccc(C(OC2CCN(CCCc3nn[nH]n3)CC2)c2ccccc2)cc1
inactive: outcome [1] | Potency [2] | Potency [3] | Potency [4] | Potency [5] | Potency [6] | Potency [7] | Potency [8]

CNC(=O)Nc1ccc(OC)c(NC(=O)NC(=O)c2cc(F)c(F)cc2Cl)c1
inactive: outcome [1] | Potency [2] | Potency [3] | Potency [4] | Potency [5] | Potency [6] | Potency [7] | Potency [8]

C[C@@H]1O[C@@H](O[C@@H]2[C@@H](O)[C@H](O[C@@H]3[C@@H](O)[C@@H](O)[C@H](O[C@H]4[C@H](OC(=O)[C@]56CCC(C)(C)C[C@H]5C5=CCC7[C@@]8(C)C[C@H](O)[C@H](O[C@@H]9O[C@H](C(=O)O)[C@@H](O)[C@H](O)[C@H]9O)[C@@](C)(CO)C8[C@H](O)C[C@@]7(C)[C@]5(C)CC6)OC[C@H](O)[C@@H]4O)O[C@H]3C)OC[C@H]2O)[C@H](O)[C@H](O)[C@H]1O (stereo partly specified)
inactive: outcome [1] inactive [at 9.27 µM] | activity change, negative = cytotoxicity [2] -3.84% [at 6.55 µM] | activity change, negative = cytotoxicity [3] 1.69% [at 6.55 µM] | activity change, negative = cytotoxicity [4] -21.9% [at 6.55 µM] | activity change, negative = cytotoxicity [5] 7.07% [at 6.55 µM] | activity change, negative = cytotoxicity [6] 9.33% [at 6.55 µM] | activity change, negative = cytotoxicity [7] -1.15% [at 6.55 µM] | activity change, negative = cytotoxicity [8] -4.08% [at 6.55 µM]

CC(=O)N[C@H]1CCN(c2ccc(C3=NOC(CN[S+](=O)([O-])C(C)C)C3)cc2F)C1 (stereo partly specified)
inactive: outcome [1] | Potency [2] | Potency [3] | Potency [4] | Potency [5] | Potency [6] | Potency [7] | Potency [8]

COc1ccc2cc(OCC3(C(=O)O)CN(C(=O)c4ccc(F)cc4)C3)ccc2c1
inactive: outcome [1] | Potency [2] | Potency [3] | Potency [4] | Potency [5] | Potency [6] | Potency [7] | Potency [8]

CCn1nnnc1NCc1ccc(C(C)C)cc1
inactive: outcome [1] | Potency [2] | Potency [3] | Potency [4] | Potency [5] | Potency [6] | Potency [7] | Potency [8]

C/C1=C\C[C@H](O[C@@H]2O[C@H](CO)[C@@H](O)[C@H](O)[C@H]2O)/C(C)=C/[C@H]2OC(=O)[C@H](C)[C@@H]2CC1
inactive: outcome [1] inactive [at 17.4 µM] | Potency [2] | Potency [3] | Potency [4] | Potency [5] | Potency [6] | Potency [7] | Potency [8]

CC(C)(C)NCC(O)COc1cccc2c1CCCC2=O (stereo unspecified)
inactive: outcome [1] | Potency [2] | Potency [3] | Potency [4] | Potency [5] | Potency [6] | Potency [7] | Potency [8]

C=C(C)[C@@H](C)[C@H]1O[C@]23C[C@]4(CO2)C(CCC2[C@@]5(C)CC[C@H](O[C@@H]6OC[C@H](O)[C@H](O[C@@H]7O[C@H](CO)[C@@H](O)[C@H](O)[C@H]7O)[C@H]6O[C@@H]6O[C@@H](CO)[C@H](O)[C@H]6O)C(C)(C)C5CC[C@]24C)C3[C@@](C)(O)[C@@H]1OC(C)=O (stereo partly specified)
inactive: outcome [1] inactive [at 9.27 µM] | activity change, negative = cytotoxicity [2] 0.663% [at 11.6 µM] | activity change, negative = cytotoxicity [3] 12.4% [at 11.6 µM] | activity change, negative = cytotoxicity [4] -5.16% [at 11.6 µM] | activity change, negative = cytotoxicity [5] 4.13% [at 11.6 µM] | activity change, negative = cytotoxicity [6] -18.1% [at 11.6 µM] | activity change, negative = cytotoxicity [7] -2.35% [at 11.6 µM] | activity change, negative = cytotoxicity [8] 10.2% [at 11.6 µM]

OC[C@H]1O[C@@H](Oc2cc(O)cc(/C=C/c3ccc(O)cc3)c2)[C@H](O)[C@@H](O)[C@@H]1O
inactive: outcome [1] | Potency [2] | Potency [3] | Potency [4]

CC(C(=O)O)C1CCC2(C)C3C(=O)C=C4C(CCC(=O)C4(C)C)C3(C)CCC12C (stereo unspecified)
inactive: outcome [1] inactive [at 17.4 µM] | Potency [2] | Potency [3] | Potency [4] | Potency [5] | Potency [6] | Potency [7] | Potency [8]

C[C@]1(OC(=O)/C=C/c2ccccc2)C[C@H](O)[C@]2(O)C=CO[C@@H](O[C@@H]3O[C@H](CO)[C@@H](O)[C@H](O)[C@H]3O)C12 (stereo partly specified)
inactive: outcome [1] inactive [at 17.4 µM] | Potency [2] | Potency [3] | Potency [4] | Potency [5] | Potency [6] | Potency [7] | Potency [8]
